Measured values from PubChem BioAssay (NCI).
About 83,000 compounds went through this panel and 20% of them were active in at least one assay; those are over-represented in the sample as a whole.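 Cells were grown in 96-well plates and exposed to the test compound at a single concentration for 48 hours; results are reported as percent growth, with values below 10 considered active.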 Activity calls are given as the source filed them.

Tests used:
Assay in all cases: NCI-60 one-dose screen, 48 h (100 = growth as untreated, 0 = no growth, -100 = all killed)
Conditions in all cases: 10 µM unless noted
NCI-H23 lung = test system: NCI-H23 lung
NCI-H226 lung = test system: NCI-H226 lung
NCI-H322M lung = test system: NCI-H322M lung
HOP-62 NSCLC = test system: HOP-62 NSCLC
NCI-H460 lung = test system: NCI-H460 lung
HOP-92 NSCLC = test system: HOP-92 NSCLC
NCI-H522 lung = test system: NCI-H522 lung
A549/ATCC NSCLC = test system: A549/ATCC NSCLC
786-0 renal = test system: 786-0 renal
COLO 205 colon = test system: COLO 205 colon

Measured: growth

CCOC(=O)c1ccc2c(c1)[n+](=O)c(C(=O)C1CCCS1)c(C(F)(F)F)n2[O-] (stereo not given)
active: NCI-H23 lung -87% | NCI-H226 lung -54.9% | NCI-H322M lung -87.6% | HOP-62 NSCLC -90.6% | NCI-H460 lung -73.7% | HOP-92 NSCLC -83.6% | NCI-H522 lung -83.3% | A549/ATCC NSCLC -94.9% | 786-0 renal -92.3% | COLO 205 colon -84.8%

Nc1nc(N)c2nc3c(nc2n1)CCCCCCCCCC3
inactive: NCI-H23 lung 37.1% | NCI-H226 lung 102% | NCI-H322M lung 59.1% | HOP-62 NSCLC 58.1% | NCI-H460 lung 14.3% | HOP-92 NSCLC 79.7% | NCI-H522 lung 53.8% | A549/ATCC NSCLC 20.4% | 786-0 renal 31.9% | COLO 205 colon 54.1%

Fc1ccc2[nH]cc(-c3nc(-c4c[nH]c5ncccc45)cs3)c2c1
active: NCI-H460 lung 9.85% | NCI-H522 lung -7.49%
inactive: NCI-H23 lung 43.7% | NCI-H226 lung 47.4% | NCI-H322M lung 74.6% | HOP-62 NSCLC 47.6% | HOP-92 NSCLC 24.3% | A549/ATCC NSCLC 31.1% | 786-0 renal 41.5% | COLO 205 colon 45.1%

CC(CNc1nc(Nc2ccc(Cl)c(Cl)c2)nc(C(Cl)(Cl)Cl)n1)N(C)C (stereo not given)
inactive: NCI-H23 lung 14.2% | NCI-H226 lung 40.8% | NCI-H322M lung 27.6%
active: HOP-62 NSCLC -68.4% | NCI-H460 lung -63% | HOP-92 NSCLC -17.7% | NCI-H522 lung -86.8% | A549/ATCC NSCLC 4.96% | 786-0 renal -77.3% | COLO 205 colon -77.7%

O=C1CNCCN1
inactive: NCI-H23 lung 96.4% | NCI-H226 lung 97.1% | NCI-H322M lung 106% | HOP-62 NSCLC 114% | NCI-H460 lung 105% | HOP-92 NSCLC 105% | NCI-H522 lung 90.9% | A549/ATCC NSCLC 93.4% | 786-0 renal 100% | COLO 205 colon 122%

CC(=O)NC1=C(C#N)C(c2ccccc2Cl)c2c(ccc3ccccc23)O1 (stereo not given)
inactive: NCI-H23 lung 76.2% | NCI-H226 lung 83.5% | NCI-H322M lung 86.8% | HOP-62 NSCLC 59.2% | NCI-H460 lung 39.1% | HOP-92 NSCLC 72.5% | NCI-H522 lung 39.2% | A549/ATCC NSCLC 67.1% | 786-0 renal 82.7% | COLO 205 colon 79.5%

COc1cc(-c2c(C#N)c(-c3cccs3)nc3c2c(-c2ccccc2)nn3-c2ccccc2)ccc1O
inactive: NCI-H23 lung 98.4% | NCI-H226 lung 91.2% | NCI-H322M lung 96.6% | HOP-62 NSCLC 74.5% | NCI-H460 lung 77.5% | HOP-92 NSCLC 93.5% | NCI-H522 lung 69.8% | A549/ATCC NSCLC 58.3% | 786-0 renal 85.4% | COLO 205 colon 89.7%

CC(=O)OCCCCCCn1c2ccccc2c2c3c(c4c5ccccc5n(C)c4c21)C(=O)N(O)C3=O
inactive: NCI-H23 lung 68% | NCI-H226 lung 63.7% | NCI-H322M lung 77.4% | HOP-62 NSCLC 58.7% | NCI-H460 lung 48.1% | HOP-92 NSCLC 101% | NCI-H522 lung 50.4% | A549/ATCC NSCLC 94.5% | 786-0 renal 88% | COLO 205 colon 70.1%

CC(=O)OC(C)COc1ccc(-c2ccccc2)cc1 (stereo not given)
inactive: NCI-H23 lung 107% | NCI-H226 lung 106% | NCI-H322M lung 121% | HOP-62 NSCLC 102% | NCI-H460 lung 105% | HOP-92 NSCLC 89.9% | NCI-H522 lung 84.4% | A549/ATCC NSCLC 54.9% | 786-0 renal 93.4% | COLO 205 colon 104%

C=C1C(=O)O[C@H]2[C@H]1CC/C(Cn1cc(-c3ccc(OC)cc3)nn1)=C\CC[C@@]1(C)O[C@@H]21
active: NCI-H23 lung 4.37% | NCI-H226 lung -44.1% | HOP-92 NSCLC -60.1% | NCI-H522 lung -78.7% | 786-0 renal -83.2% | COLO 205 colon -86%
inactive: NCI-H322M lung 88.7% | HOP-62 NSCLC 49.7% | NCI-H460 lung 87.6% | A549/ATCC NSCLC 57.3%

COc1ccc(C2(Cl)c3ccccc3N(c3ccccc3)c3ccccc32)cc1
active: NCI-H23 lung -14.8% | NCI-H226 lung -27.8% | NCI-H322M lung 9.96% | HOP-62 NSCLC 8.43% | NCI-H460 lung -55.2% | HOP-92 NSCLC -14.7% | NCI-H522 lung -3.22% | A549/ATCC NSCLC 9.18% | 786-0 renal -48.8% | COLO 205 colon -42.8%

COc1cccc(-c2nn(-c3ccccc3)cc2-c2ccnc(NCCNS(=O)(=O)c3cccc(F)c3)c2)c1
inactive: NCI-H23 lung 38.4% | NCI-H226 lung 39.3% | NCI-H322M lung 59% | HOP-62 NSCLC 55.3% | NCI-H460 lung 24.2% | HOP-92 NSCLC 22.3% | A549/ATCC NSCLC 24.8% | 786-0 renal 25.9% | COLO 205 colon 16.6%
active: NCI-H522 lung 3.7%

CC(=O)Cc1nsc(NC(=O)c2ccoc2COc2ccccc2)n1
inactive: NCI-H23 lung 95.2% | NCI-H226 lung 105% | NCI-H322M lung 94.3% | HOP-62 NSCLC 107% | NCI-H460 lung 107% | HOP-92 NSCLC 90.1% | NCI-H522 lung 94.1% | A549/ATCC NSCLC 99.3% | 786-0 renal 98.7% | COLO 205 colon 121%

COC(c1ccccc1)(c1ccccc1)c1ccccc1
inactive: NCI-H23 lung 95.4% | NCI-H226 lung 101% | NCI-H322M lung 102% | HOP-62 NSCLC 106% | NCI-H460 lung 101% | HOP-92 NSCLC 147% | NCI-H522 lung 116% | A549/ATCC NSCLC 104% | 786-0 renal 93% | COLO 205 colon 123%

COc1cnc2c(c1)C(=O)c1c-2n(CCCNCCN2CCOCC2)c(=O)c2cc([N+](=O)[O-])ccc12
active: NCI-H23 lung -21.7% | NCI-H226 lung -52.7% | NCI-H322M lung 6.04% | HOP-62 NSCLC -0.313% | NCI-H460 lung -55.2% | HOP-92 NSCLC -4.05% | NCI-H522 lung -19.9% | A549/ATCC NSCLC -72.1% | 786-0 renal -53.6% | COLO 205 colon -2.78%

C=C(C)[C@@H]1CC[C@]2(c3nnc(-c4ccncc4)o3)CC[C@]3(C)[C@H](CC[C@@H]4[C@@]5(C)CCC(=O)NC(C)(C)[C@@H]5CC[C@]43C)[C@@H]12
inactive: NCI-H23 lung 94.7% | NCI-H226 lung 87.8% | NCI-H322M lung 94.3% | HOP-62 NSCLC 97.9% | NCI-H460 lung 98.5% | HOP-92 NSCLC 71.9% | NCI-H522 lung 93.9% | A549/ATCC NSCLC 92.8% | 786-0 renal 96.2% | COLO 205 colon 109%

C#CCn1c(C)cc(C)c(C#N)c1=O
inactive: NCI-H23 lung 107% | NCI-H226 lung 114% | NCI-H322M lung 103% | HOP-62 NSCLC 109% | NCI-H460 lung 107% | HOP-92 NSCLC 98.3% | NCI-H522 lung 103% | A549/ATCC NSCLC 104% | 786-0 renal 99.9% | COLO 205 colon 110%

Cn1cccc1/C=C1/SC(=S)N(CCc2ccc(O)cc2)C1=O
inactive: NCI-H23 lung 79.5% | NCI-H226 lung 87.8% | NCI-H322M lung 87.3% | HOP-62 NSCLC 56.3% | NCI-H460 lung 33.6% | HOP-92 NSCLC 88.3% | NCI-H522 lung 47.8% | A549/ATCC NSCLC 61.5% | 786-0 renal 64.4% | COLO 205 colon 103%

N#C/C(=C\c1ccc(-c2ccc(Br)cc2)o1)c1nc(-c2cccs2)cs1
inactive: NCI-H23 lung 91.3% | NCI-H226 lung 102% | NCI-H322M lung 97.8% | HOP-62 NSCLC 107% | NCI-H460 lung 103% | HOP-92 NSCLC 91% | NCI-H522 lung 94.4% | A549/ATCC NSCLC 109% | 786-0 renal 100% | COLO 205 colon 125%

CCC(CC)C(=O)OC(C)COc1ccc(C(C)(C)C)cc1 (stereo not given)
inactive: NCI-H23 lung 105% | NCI-H226 lung 100% | NCI-H322M lung 109% | HOP-62 NSCLC 103% | NCI-H460 lung 106% | HOP-92 NSCLC 92.6% | NCI-H522 lung 70.5% | A549/ATCC NSCLC 69.2% | 786-0 renal 97.4% | COLO 205 colon 124%

OCC1OC(n2cnc3c(Cl)ncnc32)CC1O (stereo not given)
inactive: NCI-H23 lung 118% | NCI-H226 lung 97.7% | NCI-H322M lung 101% | HOP-62 NSCLC 114% | NCI-H460 lung 104% | HOP-92 NSCLC 89.5% | NCI-H522 lung 101% | A549/ATCC NSCLC 104% | 786-0 renal 107% | COLO 205 colon 104%

COC(=O)[C@]12CC[C@@H](C)[C@H](C)[C@@H]1C1=CC[C@@H]3[C@@]4(C)C(c5ncon5)=C[C@@](C)(CO)C4=CC[C@@]3(C)[C@]1(C)CC2
active: NCI-H23 lung -26.2% | NCI-H226 lung -34.7% | HOP-62 NSCLC -8.97% | NCI-H460 lung -33.4% | HOP-92 NSCLC -49.9% | NCI-H522 lung -77.5% | 786-0 renal -23.8% | COLO 205 colon -46%
inactive: NCI-H322M lung 21.8% | A549/ATCC NSCLC 29.5%

Fc1cccc(-c2[nH]nc3nc(Nc4cccnc4)sc23)c1
inactive: NCI-H23 lung 43.3% | NCI-H226 lung 70.8% | NCI-H322M lung 65.1% | HOP-62 NSCLC 55.4% | NCI-H460 lung 21.2% | HOP-92 NSCLC 86.4% | NCI-H522 lung 16% | A549/ATCC NSCLC 37.8% | 786-0 renal 53.6% | COLO 205 colon 15.7%

COc1cc2c(cc1-c1c(C)noc1C)ncc1nc(C3CCC(F)(F)CC3)n([C@@H](C)COC(F)F)c12
inactive: NCI-H23 lung 60.2% | NCI-H226 lung 55% | NCI-H322M lung 40.6% | HOP-62 NSCLC 31.7% | NCI-H460 lung 55.3% | HOP-92 NSCLC 35.1% | NCI-H522 lung 31.5% | A549/ATCC NSCLC 37.5% | 786-0 renal 43.5% | COLO 205 colon 23.5%

O=S(=O)(NCCNc1cc(-c2cn(-c3ccccc3)nc2-c2cccc(O)c2)ccn1)c1ccccc1
inactive: NCI-H23 lung 57.4% | NCI-H226 lung 67.1% | NCI-H322M lung 82% | HOP-62 NSCLC 77.7% | NCI-H460 lung 49.1% | HOP-92 NSCLC 49.4% | NCI-H522 lung 42.3% | A549/ATCC NSCLC 45.5% | 786-0 renal 55.3% | COLO 205 colon 18.3%

C=C(C)[C@@H]1CC[C@]2(C)[C@H](CC[C@@H]3[C@H]4[C@H]5OC[C@@]4(CCC5(C)C)CC[C@]32C)[C@@]1(C)CCCN
active: NCI-H460 lung -28.6% | COLO 205 colon -58.2%
inactive: NCI-H23 lung 83.3% | NCI-H226 lung 100% | NCI-H322M lung 30.9% | HOP-62 NSCLC 96.3% | HOP-92 NSCLC 50.9% | NCI-H522 lung 97.6% | A549/ATCC NSCLC 55.1% | 786-0 renal 49.1%
